The results in this text go back to PubChem BioAssay AID2690 (NMMLSC, 2010).

The structures appear in SMILES notation. The whole screen tested about 330,000 compounds, of which about 590 (0.18%) were called active. What follows is part of a selection rich in actives, with near analogues and random picks from the rest. A number with no mark means an inactive call.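 Rule for the calls: active = superoxide response under a set limit, about three screen SD below normal (cut at about 65% in these data); inactive = the rest.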

This assay can be described thus: reduction of superoxide in aged yeast, primary screen, HTS (AID 2690).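 Note: yeast aged for seven days with compound at 30 °C before DHE staining; 100% = average MFI of all compound-treated wells on the plate with controls excluded.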 The note with it: S. cerevisiae aged cells, superoxide DHE fluorescence; at 10 µM; stronger effect = lower value.
As for `CC(=O)c1c(C)c[nH]c1C`, the superoxide response (% of plate mean) is 90.3%.

In the case of `OC(c1nc2ccccc2[nH]1)C(O)C(O)C(O)c1nc2ccccc2[nH]1` (configuration not stated), the superoxide response (% of plate mean) is 59.9% (active).

Consider `O=C(CSc1nnnn1C1CCCC1)Nc1ccc2c(c1)OCCO2`, for which the superoxide response (% of plate mean) is 98.8%.

`CCC1(CC)C(=O)C2=C3C1[C@H](C(=O)OC)C=C(C(=O)OC)C[C@H]3[C@H]1C(=O)N(Cc3ccccc3)C(=O)[C@H]1[C@H]2C` (some centres not stated): the superoxide response (% of plate mean) is 107%.

`CN1CCN(CC(=O)C23CC4CC(CC(C4)C2)C3)CC1`: the superoxide response (% of plate mean) was 101%.

With `COc1cc(CO)ccc1OCC(=O)Nc1cccc2ccccc12`, the superoxide response (% of plate mean) is 99.9%.

With `CC1(C)CC(=O)C=C(c2cccc3c2Oc2ccccc2S3)C1`, the superoxide response (% of plate mean) is 109%.

In the case of `Cc1ccc(-c2noc(CNC(=O)c3ccoc3C)n2)cc1`, the superoxide response (% of plate mean) was 85%.

Consider `CNC(=O)c1cccc2nc3ccccc3nc12`, for which the superoxide response (% of plate mean) is 47% (active).

For `CCCCNC(=O)C1CCCN(S(=O)(=O)c2ccc(S(=O)(=O)NCC(C)C)cc2)C1` (configuration not stated), the superoxide response (% of plate mean) is 102%.

Consider `COc1ccc2c(c1)OC(O)(C(F)(F)C(F)F)CC2=O` (configuration not stated), for which the superoxide response (% of plate mean) was 82.7%.

In the case of `O=C(CCc1ccccc1)Nc1ccc(NC(=O)C2CCCCC2)nc1`, the superoxide response (% of plate mean) is 91.3%.

For the compound `COCCN(C(=O)CCC(=O)Nc1nccs1)C(C(=O)NC(C)(C)C)c1ccc(Cl)cc1` (configuration not stated), the superoxide response (% of plate mean) is 87.1%.

Consider `O=C(O)C1CCN(S(=O)(=O)N2CCOCC2)CC1`, for which the superoxide response (% of plate mean) is 126%.

For the compound `COc1ccc(OC)c(NC(=O)Cc2cccs2)c1`, the superoxide response (% of plate mean) was 102%.

For `COc1ccc(/C=C(/CC(=O)Nc2ccc(C)cc2)c2nc3ccccc3s2)cc1`, the superoxide response (% of plate mean) is 97.7%.

Turning to `N=C1C(=O)OCC1c1ccccc1NC(=O)CN1CCCCC1` (configuration not stated), the superoxide response (% of plate mean) is 110%.

As to `COC(=O)c1ccc(NC(=O)CSc2nncc3ccc(OC)c(OC)c23)cc1`, the superoxide response (% of plate mean) is 119%.

Regarding `O=[N+]([O-])c1cc(S(=O)(=O)Nc2cccc(Cl)c2)ccc1N=Nc1c(O)[nH]c2ccccc12`, the superoxide response (% of plate mean) was 91.3%.

As to `COC(=O)c1ccc(OCC(=O)NC(C)(C)C)cc1`, the superoxide response (% of plate mean) was 102%.

On to `Cc1ccc(-c2cc(C(=O)NC3CCN(Cc4ccccc4)CC3)c3ccccc3n2)cc1`, for which the superoxide response (% of plate mean) is 107%.

Consider `CC(C)Oc1ccc(C(=O)Nc2cc(=O)n(C)c(=O)n2C)cc1`, for which the superoxide response (% of plate mean) was 99.9%.

Turning to `CCc1ccccc1NC(=O)NCCN1CCCCC1`, the superoxide response (% of plate mean) is 92.8%.

As to `C[n+]1cc(-c2ccccc2)oc1-c1ccccc1`, the superoxide response (% of plate mean) was 96.2%.

For `O=C(Nc1ccccc1N1CCCC1)c1ccc2ccccc2c1`, the superoxide response (% of plate mean) is 59% (active).

Take `COc1ccc(Nc2nc(NCc3ccco3)nc(N/N=C/c3ccccc3Cl)n2)cc1`: the superoxide response (% of plate mean) was 99.5%.

Consider `Nc1nnn(CC(=O)N/N=C/c2ccc(O)cc2)n1`, for which the superoxide response (% of plate mean) is 92.6%.

As to `NS(=O)(=O)c1ccc(NC(=O)/C=C/c2ccccc2Cl)cc1`, the superoxide response (% of plate mean) is 92.5%.

Regarding `CC[C@@H]1CCCCc2ccccc2[C@@H](C(=O)C[C@H](O)CC(C)=O)OC1=O`, the superoxide response (% of plate mean) was 98.3%.

For the compound `Cn1c(CSCC(=O)Nc2ccccc2)nnc1SCc1ccccc1`, the superoxide response (% of plate mean) was 118%.

On to `Cc1ccccc1N1CCN(S(=O)(=O)c2ccc3ccccc3c2)CC1`, for which the superoxide response (% of plate mean) is 95.3%.

`CCCC(C(=O)NCc1ccco1)N(C(=O)CNS(=O)(=O)c1ccccc1)C1CCCC1` (configuration not stated): the superoxide response (% of plate mean) is 101%.

On to `COc1ccc(C(CCNCc2ccccc2F)c2ccc(F)cc2)cc1` (configuration not stated), for which the superoxide response (% of plate mean) is 97%.

For the compound `CN(C)c1ccc(C=NCCc2ccc(S(N)(=O)=O)cc2)cc1`, the superoxide response (% of plate mean) was 82.2%.

In the case of `O=c1o[nH]c(-c2ccccc2)c1N=Nc1c(F)cccc1Cl`, the superoxide response (% of plate mean) was 105%.

`O=c1c2cc([N+](=O)[O-])ccc2nc2n1CCC2`: the superoxide response (% of plate mean) is 108%.

Turning to `Cc1c(NC(=O)c2cc(-c3ccc(Br)cc3)on2)c(=O)n(-c2ccccc2)n1C`, the superoxide response (% of plate mean) is 98.6%.

Take `Cc1cc(CNC(=O)C2CCC(=O)N(CCc3ccc(Cl)cc3)C2)no1` (configuration not stated): the superoxide response (% of plate mean) is 101%.

For `CNC(=O)c1cc2c(ccc3ccccc32)oc1=N`, the superoxide response (% of plate mean) was 90%.

Turning to `Cc1cc2ncn(CCCCOc3ccccc3)c2cc1C`, the superoxide response (% of plate mean) is 80.1%.

`COc1cc(-c2c(-c3ccc4c(c3)OCO4)noc2C)ccc1F`: the superoxide response (% of plate mean) is 94.1%.

For the compound `Cc1ccc(N2CCN(S(=O)(=O)c3ccc(F)cc3)CC2)c(C)c1`, the superoxide response (% of plate mean) was 106%.

As for `CC1CC(C)CN(C(=O)CSc2ccsc2[N+](=O)[O-])C1` (configuration not stated), the superoxide response (% of plate mean) is 155%.

Take `COC(=O)c1ccc(NC(=S)Nc2cccc(C)n2)cc1`: the superoxide response (% of plate mean) was 105%.

Consider `CCOc1c(N2CCCCC2)c(=O)c1=O`, for which the superoxide response (% of plate mean) was 105%.

Regarding `O=C(O)CC/C(=N\NC(=O)c1ccc(F)cc1)c1ccc(Br)cc1`, the superoxide response (% of plate mean) is 97.4%.

Consider `O=C(NC(=S)Nc1ccccc1N1CCCCC1)c1ccc(F)cc1`, for which the superoxide response (% of plate mean) was 98.2%.
